# Reference: the supplement of paper PMC10037445
# Over roughly 2,900 compounds, “NF-kB SEAP reporter activity, fold change vs agonist alone” has its median near 0.99; the highest 2% begin near 2.6. Shown is part of a subset that was picked to be rich in the highest values.
# What was measured:
# RAW-Dual [1] = assay: NF-kB SEAP reporter activity, fold change vs agonist alone; cytotoxicity flag (confluency mask): not cytotoxic; higher = enhanced NF-kB activity
# Procedure, shortened: (§1)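 Reporter activity is given as fold change relative to agonist-alone wells. To measure it, 50 nL of library stock was pin-tooled onto RAW-Dual macrophages (50,000 cells/well, DMEM, 384-well plates), a PRR agonist followed 1 h later, and cells stayed at 37 °C, 5% CO2. Twenty hours on, supernatant was assayed for IRF (QuantiLuc luminescence) and NF-κB (QuantiBlue, 620 nm absorbance), and wells under 70% of agonist-control IncuCyte confluency in both mask sets were marked cytotoxic.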
# RAW-Dual [2] = assay: NF-kB SEAP reporter activity, fold change vs agonist alone; higher = enhanced NF-kB activity; conditions: cytotoxicity flag (confluency mask): not cytotoxic
# Procedure, shortened: as §1
# [3] = agonist: ODN 1826 (TLR9) 0.5 ug/mL
# [4] = agonist: Pam2CSK4 (TLR2/6) 0.1 ug/mL
# [5] = agonist: Pam3CSK4 (TLR2/1) 0.1 ug/mL
# [6] = library stock concentration (final ~1000-fold dilution): 10 mM, agonist: MPLA (TLR4) […]
# [7] = library stock concentration (final ~1000-fold dilution): 10 mM, agonist: Imiquimod (TLR7) […]
structure (smiles),measurement,setting,value
COc1ccc2cccc(CCNC(C)=O)c2c1 (library stock concentration (final ~1000-fold dilution): 10 mM),NF-kB SEAP reporter activity,RAW-Dual [1]; agonist: LPS (TLR4) 0.1 ug/mL,1.33
same,NF-kB SEAP reporter activity,RAW-Dual [1]; [3],1.09
same,NF-kB SEAP reporter activity,RAW-Dual [1]; [4],1.03
same,NF-kB SEAP reporter activity,RAW-Dual [1]; [5],1.19
COc1ccc(S(=O)(=O)Nc2cc(-c3c(O)ccc4ccccc34)c(O)c3ccccc23)cc1 (library stock concentration (final ~1000-fold dilution): 10 mM),NF-kB SEAP reporter activity,RAW-Dual [1]; agonist: LPS (TLR4) 0.1 ug/mL,4.3
same,NF-kB SEAP reporter activity,RAW-Dual [1]; [3],1.09
same,NF-kB SEAP reporter activity,RAW-Dual [1]; [4],1.29
same,NF-kB SEAP reporter activity,RAW-Dual [1]; [5],1.38
CCOc1ccc(Cc2cc(C34OCC(CO)(O3)C(O)C(O)C4O)ccc2Cl)cc1 (centres undefined),NF-kB SEAP reporter activity,RAW-Dual [2]; [6],1.09
O=S(=O)(NCCSSCCNS(=O)(=O)c1cc(Cl)ccc1Cl)c1cc(Cl)ccc1Cl (library stock concentration (final ~1000-fold dilution): 10 mM),NF-kB SEAP reporter activity,RAW-Dual [1]; agonist: LPS (TLR4) 0.1 ug/mL,0.705
same,NF-kB SEAP reporter activity,RAW-Dual [1]; [3],0.705
same,NF-kB SEAP reporter activity,RAW-Dual [1]; [4],0.573
same,NF-kB SEAP reporter activity,RAW-Dual [1]; [5],0.312
O=S(=O)(NCCSSCCNS(=O)(=O)c1cc(Cl)ccc1Cl)c1cc(Cl)ccc1Cl,NF-kB SEAP reporter activity,RAW-Dual [2]; [7],1.13
same,NF-kB SEAP reporter activity,RAW-Dual [2]; [6],1.03
CN1CC(=O)N2C(Cc3c([nH]c4ccccc34)C2c2ccc3c(c2)OCO3)C1=O (centres undefined),NF-kB SEAP reporter activity,RAW-Dual [2]; [7],0.955
same,NF-kB SEAP reporter activity,RAW-Dual [2]; [6],0.984
COc1ccc(CCN(C)CCCC(C#N)(c2ccc(OC)c(OC)c2)C(C)C)cc1OC.Cl (centres undefined) (library stock concentration (final ~1000-fold dilution): 10 mM),NF-kB SEAP reporter activity,RAW-Dual [1]; agonist: LPS (TLR4) 0.1 ug/mL,1.06
same,NF-kB SEAP reporter activity,RAW-Dual [1]; [3],0.89
same,NF-kB SEAP reporter activity,RAW-Dual [1]; [4],0.949
same,NF-kB SEAP reporter activity,RAW-Dual [1]; [5],1.04
Cc1cc([N+](=O)[O-])ccc1NS(=O)(=O)c1cc(Cl)ccc1Cl (library stock concentration (final ~1000-fold dilution): 10 mM),NF-kB SEAP reporter activity,RAW-Dual [1]; agonist: LPS (TLR4) 0.1 ug/mL,3.09
same,NF-kB SEAP reporter activity,RAW-Dual [1]; [3],0.67
same,NF-kB SEAP reporter activity,RAW-Dual [1]; [4],0.323
same,NF-kB SEAP reporter activity,RAW-Dual [1]; [5],0.349
Cc1cc([N+](=O)[O-])ccc1NS(=O)(=O)c1cc(Cl)ccc1Cl,NF-kB SEAP reporter activity,RAW-Dual [2]; [7],1.01
same,NF-kB SEAP reporter activity,RAW-Dual [2]; [6],1.41
CCOc1ccc(Cc2cc(C34OCC(CO)(O3)C(O)C(O)C4O)ccc2Cl)cc1 (centres undefined) (library stock concentration (final ~1000-fold dilution): 10 mM),NF-kB SEAP reporter activity,RAW-Dual [1]; agonist: LPS (TLR4) 0.1 ug/mL,0.975
same,NF-kB SEAP reporter activity,RAW-Dual [1]; [3],1.1
same,NF-kB SEAP reporter activity,RAW-Dual [1]; [4],1.13
same,NF-kB SEAP reporter activity,RAW-Dual [1]; [5],0.829
COc1ccc(CCN(C)CCCC(C#N)(c2ccc(OC)c(OC)c2)C(C)C)cc1OC.Cl (centres undefined),NF-kB SEAP reporter activity,RAW-Dual [2]; [7],0.98
same,NF-kB SEAP reporter activity,RAW-Dual [2]; [6],1.03
CN1CC(=O)N2C(Cc3c([nH]c4ccccc34)C2c2ccc3c(c2)OCO3)C1=O (centres undefined) (library stock concentration (final ~1000-fold dilution): 10 mM),NF-kB SEAP reporter activity,RAW-Dual [1]; agonist: LPS (TLR4) 0.1 ug/mL,1.17
same,NF-kB SEAP reporter activity,RAW-Dual [1]; [3],1.18
same,NF-kB SEAP reporter activity,RAW-Dual [1]; [4],1.13
same,NF-kB SEAP reporter activity,RAW-Dual [1]; [5],1.11
COC(C)Cn1c(=O)n(C)c2cnc3ccc(-c4cncc(C(C)(C)O)c4)cc3c21 (centres undefined),NF-kB SEAP reporter activity,RAW-Dual [2]; [7],0.865
same,NF-kB SEAP reporter activity,RAW-Dual [2]; [6],1.85
Cc1ccc([N+](=O)[O-])cc1S(=O)(=O)N(C)C,NF-kB SEAP reporter activity,RAW-Dual [2]; [7],0.951
same,NF-kB SEAP reporter activity,RAW-Dual [2]; [6],1.14
Cc1ccc([N+](=O)[O-])cc1S(=O)(=O)N(C)C (library stock concentration (final ~1000-fold dilution): 10 mM),NF-kB SEAP reporter activity,RAW-Dual [1]; agonist: LPS (TLR4) 0.1 ug/mL,1.07
same,NF-kB SEAP reporter activity,RAW-Dual [1]; [3],0.867
same,NF-kB SEAP reporter activity,RAW-Dual [1]; [4],0.994
same,NF-kB SEAP reporter activity,RAW-Dual [1]; [5],1.36
COC(C)Cn1c(=O)n(C)c2cnc3ccc(-c4cncc(C(C)(C)O)c4)cc3c21 (centres undefined) (library stock concentration (final ~1000-fold dilution): 10 mM),NF-kB SEAP reporter activity,RAW-Dual [1]; agonist: LPS (TLR4) 0.1 ug/mL,1.84
same,NF-kB SEAP reporter activity,RAW-Dual [1]; [3],1.26
same,NF-kB SEAP reporter activity,RAW-Dual [1]; [4],0.476
same,NF-kB SEAP reporter activity,RAW-Dual [1]; [5],1.03
CC(=O)c1c(C)c2cnc(Nc3ccc(N4CCNCC4)cn3)nc2n(C2CCCC2)c1=O.O=S(=O)(O)CCO (library stock concentration (final ~1000-fold dilution): 10 mM water),NF-kB SEAP reporter activity,RAW-Dual [1]; agonist: LPS (TLR4) 0.1 ug/mL,1.71
same,NF-kB SEAP reporter activity,RAW-Dual [1]; [3],0.449
same,NF-kB SEAP reporter activity,RAW-Dual [1]; [4],0.752
same,NF-kB SEAP reporter activity,RAW-Dual [1]; [5],1.29
CC(=O)c1c(C)c2cnc(Nc3ccc(N4CCNCC4)cn3)nc2n(C2CCCC2)c1=O.O=S(=O)(O)CCO,NF-kB SEAP reporter activity,"RAW-Dual [2]; library stock concentration (final ~1000-fold dilution): 10 mM water, agonist: Imiquimod (TLR7) […]",0.674
same,NF-kB SEAP reporter activity,"RAW-Dual [2]; library stock concentration (final ~1000-fold dilution): 10 mM water, agonist: MPLA (TLR4) […]",1.09
CCC(Nc1ncnc2[nH]cnc12)c1nc2cccc(F)c2c(=O)n1-c1ccccc1 (centres undefined),NF-kB SEAP reporter activity,RAW-Dual [2]; [7],0.75
same,NF-kB SEAP reporter activity,RAW-Dual [2]; [6],0.952
CCC(Nc1ncnc2[nH]cnc12)c1nc2cccc(F)c2c(=O)n1-c1ccccc1 (centres undefined) (library stock concentration (final ~1000-fold dilution): 10 mM),NF-kB SEAP reporter activity,RAW-Dual [1]; agonist: LPS (TLR4) 0.1 ug/mL,1.27
same,NF-kB SEAP reporter activity,RAW-Dual [1]; [3],1.08
same,NF-kB SEAP reporter activity,RAW-Dual [1]; [4],0.969
same,NF-kB SEAP reporter activity,RAW-Dual [1]; [5],0.843
CC(NC(=O)c1ncnc(N)c1Cl)c1ncc(C(=O)Nc2cc(C(F)(F)F)c(Cl)cn2)s1 (centres undefined),NF-kB SEAP reporter activity,RAW-Dual [2]; [7],0.623
same,NF-kB SEAP reporter activity,RAW-Dual [2]; [6],0.876
CC(NC(=O)c1ncnc(N)c1Cl)c1ncc(C(=O)Nc2cc(C(F)(F)F)c(Cl)cn2)s1 (centres undefined) (library stock concentration (final ~1000-fold dilution): 10 mM),NF-kB SEAP reporter activity,RAW-Dual [1]; agonist: LPS (TLR4) 0.1 ug/mL,0.632
same,NF-kB SEAP reporter activity,RAW-Dual [1]; [3],0.495
same,NF-kB SEAP reporter activity,RAW-Dual [1]; [4],0.383
same,NF-kB SEAP reporter activity,RAW-Dual [1]; [5],0.417
O=C1C(Cc2ccc(O)cc2)N2C(=O)CCN(C(=O)NCc3ccccc3)C2CN1Cc1cccc2ccccc12 (centres undefined),NF-kB SEAP reporter activity,RAW-Dual [2]; [7],1.45
same,NF-kB SEAP reporter activity,RAW-Dual [2]; [6],2.26
O=C1C(Cc2ccc(O)cc2)N2C(=O)CCN(C(=O)NCc3ccccc3)C2CN1Cc1cccc2ccccc12 (centres undefined) (library stock concentration (final ~1000-fold dilution): 10 mM),NF-kB SEAP reporter activity,RAW-Dual [1]; agonist: LPS (TLR4) 0.1 ug/mL,3.72
same,NF-kB SEAP reporter activity,RAW-Dual [1]; [3],1.08
same,NF-kB SEAP reporter activity,RAW-Dual [1]; [4],0.484
same,NF-kB SEAP reporter activity,RAW-Dual [1]; [5],0.63
CNCCN1CCC(OCc2ccccc2)CC1.Cl.Cl,NF-kB SEAP reporter activity,RAW-Dual [2]; [7],1.55
same,NF-kB SEAP reporter activity,RAW-Dual [2]; [6],0.921
CNCCN1CCC(OCc2ccccc2)CC1.Cl.Cl (library stock concentration (final ~1000-fold dilution): 10 mM),NF-kB SEAP reporter activity,RAW-Dual [1]; agonist: LPS (TLR4) 0.1 ug/mL,1.03
same,NF-kB SEAP reporter activity,RAW-Dual [1]; [3],1.45
same,NF-kB SEAP reporter activity,RAW-Dual [1]; [4],0.877
same,NF-kB SEAP reporter activity,RAW-Dual [1]; [5],1.53
